Values joined by “and” are separate entries in the source; they are usually repeats but may differ in a detail not shown here. Equal values may be shown once.
How the values were obtained:
[1] = biological target: T1, Serine/threonine-protein kinase Nek9 (Homo sapiens) (UniProt Q8TD19); settings: at 1 µM;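 note: each value is a mean percent inhibition of NEK9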
T1 sequence (whole entry): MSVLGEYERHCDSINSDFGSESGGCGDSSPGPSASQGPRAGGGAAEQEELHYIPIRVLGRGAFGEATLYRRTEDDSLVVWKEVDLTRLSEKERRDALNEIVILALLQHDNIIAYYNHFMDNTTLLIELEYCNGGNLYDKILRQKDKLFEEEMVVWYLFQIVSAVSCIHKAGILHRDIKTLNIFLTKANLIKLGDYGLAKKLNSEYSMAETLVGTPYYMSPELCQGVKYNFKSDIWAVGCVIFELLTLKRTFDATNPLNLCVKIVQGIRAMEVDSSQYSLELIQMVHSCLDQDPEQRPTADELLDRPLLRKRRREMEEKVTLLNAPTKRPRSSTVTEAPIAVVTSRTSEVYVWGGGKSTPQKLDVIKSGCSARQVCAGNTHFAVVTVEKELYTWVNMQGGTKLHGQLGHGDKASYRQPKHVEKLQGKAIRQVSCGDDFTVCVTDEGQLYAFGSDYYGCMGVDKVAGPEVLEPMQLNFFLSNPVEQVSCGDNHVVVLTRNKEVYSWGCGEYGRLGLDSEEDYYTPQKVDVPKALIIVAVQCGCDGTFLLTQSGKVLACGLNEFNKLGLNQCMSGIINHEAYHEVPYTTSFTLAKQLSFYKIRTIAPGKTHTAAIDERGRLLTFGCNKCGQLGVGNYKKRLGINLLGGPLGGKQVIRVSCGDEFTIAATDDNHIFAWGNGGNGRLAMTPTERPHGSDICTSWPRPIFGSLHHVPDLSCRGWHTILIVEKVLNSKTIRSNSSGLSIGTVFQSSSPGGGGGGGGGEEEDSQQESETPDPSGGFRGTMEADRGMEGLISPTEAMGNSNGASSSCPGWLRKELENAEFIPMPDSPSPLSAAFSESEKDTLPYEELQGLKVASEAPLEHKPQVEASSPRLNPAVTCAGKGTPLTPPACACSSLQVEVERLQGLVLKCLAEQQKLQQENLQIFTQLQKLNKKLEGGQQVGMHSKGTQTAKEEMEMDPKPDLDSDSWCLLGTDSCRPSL

[2] = biological target: Serine/threonine-protein kinase PLK1 (Homo sapiens) (UniProt P53350); settings: at 0.1 µM
[3] = biological target: Serine/threonine-protein kinase PLK1 (Homo sapiens) (UniProt P53350); settings: at 1 µM
[4] = biological target: T2, Dual specificity protein kinase TTK (Homo sapiens) (UniProt P33981); settings: at 0.1 µM
T2 sequence (whole entry): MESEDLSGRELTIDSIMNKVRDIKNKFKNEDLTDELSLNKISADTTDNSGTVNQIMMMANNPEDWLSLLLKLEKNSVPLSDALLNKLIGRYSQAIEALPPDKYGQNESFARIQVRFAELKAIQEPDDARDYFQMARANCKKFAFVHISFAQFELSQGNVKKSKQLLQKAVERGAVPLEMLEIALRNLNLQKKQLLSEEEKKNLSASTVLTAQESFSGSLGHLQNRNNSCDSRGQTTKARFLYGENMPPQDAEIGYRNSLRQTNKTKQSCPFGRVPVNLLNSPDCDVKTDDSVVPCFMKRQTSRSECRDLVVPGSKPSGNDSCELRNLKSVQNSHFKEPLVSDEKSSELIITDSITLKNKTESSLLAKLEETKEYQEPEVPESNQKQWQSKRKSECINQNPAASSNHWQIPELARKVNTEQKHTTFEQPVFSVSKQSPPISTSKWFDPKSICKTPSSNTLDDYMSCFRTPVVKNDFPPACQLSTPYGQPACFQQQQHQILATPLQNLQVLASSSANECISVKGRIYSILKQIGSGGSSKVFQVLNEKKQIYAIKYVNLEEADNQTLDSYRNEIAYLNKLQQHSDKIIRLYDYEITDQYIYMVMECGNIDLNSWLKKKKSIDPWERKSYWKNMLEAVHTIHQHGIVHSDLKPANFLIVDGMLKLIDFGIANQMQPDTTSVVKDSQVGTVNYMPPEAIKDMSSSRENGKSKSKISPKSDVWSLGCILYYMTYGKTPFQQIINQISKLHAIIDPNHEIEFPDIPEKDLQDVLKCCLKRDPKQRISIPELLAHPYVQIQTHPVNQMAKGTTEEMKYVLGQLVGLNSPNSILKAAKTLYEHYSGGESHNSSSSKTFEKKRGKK

[5] = test system: T3, Receptor-type tyrosine-protein kinase FLT3 (Homo sapiens), P36888 [D835Y]; settings: at 1 µM
T3 sequence (whole entry): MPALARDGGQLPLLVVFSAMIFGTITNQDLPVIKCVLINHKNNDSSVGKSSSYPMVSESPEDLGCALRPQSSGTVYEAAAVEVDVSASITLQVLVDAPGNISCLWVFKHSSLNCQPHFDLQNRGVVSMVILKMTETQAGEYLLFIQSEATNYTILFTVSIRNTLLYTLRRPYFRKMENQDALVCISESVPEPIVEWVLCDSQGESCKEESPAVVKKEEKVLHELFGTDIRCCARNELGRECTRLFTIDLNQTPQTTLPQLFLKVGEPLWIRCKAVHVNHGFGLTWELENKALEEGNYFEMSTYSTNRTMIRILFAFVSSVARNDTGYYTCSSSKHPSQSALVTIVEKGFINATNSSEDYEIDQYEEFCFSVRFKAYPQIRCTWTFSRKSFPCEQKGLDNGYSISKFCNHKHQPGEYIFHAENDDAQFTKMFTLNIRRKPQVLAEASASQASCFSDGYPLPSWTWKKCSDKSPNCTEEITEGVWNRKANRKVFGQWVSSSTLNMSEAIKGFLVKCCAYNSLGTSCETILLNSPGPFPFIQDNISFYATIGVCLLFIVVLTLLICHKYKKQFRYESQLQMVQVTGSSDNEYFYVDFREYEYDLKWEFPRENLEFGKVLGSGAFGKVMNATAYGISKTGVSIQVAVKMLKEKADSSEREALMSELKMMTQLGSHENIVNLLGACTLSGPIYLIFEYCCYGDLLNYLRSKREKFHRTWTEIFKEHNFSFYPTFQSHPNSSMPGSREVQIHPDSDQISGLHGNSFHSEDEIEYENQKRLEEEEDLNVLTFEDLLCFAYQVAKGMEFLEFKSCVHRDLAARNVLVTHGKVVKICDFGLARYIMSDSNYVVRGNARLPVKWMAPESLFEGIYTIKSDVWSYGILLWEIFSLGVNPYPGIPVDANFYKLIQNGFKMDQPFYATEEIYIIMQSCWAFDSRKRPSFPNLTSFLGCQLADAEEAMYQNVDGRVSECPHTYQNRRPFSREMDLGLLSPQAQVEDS

[6] = biological target: Vascular endothelial growth factor receptor 3 (Homo sapiens) (UniProt P35916); settings: at 0.1 µM
[7] = biological target: Vascular endothelial growth factor receptor 3 (Homo sapiens) (UniProt P35916); settings: at 1 µM
[8] = biological target: Macrophage colony-stimulating factor 1 receptor (Homo sapiens) (UniProt P07333); settings: at 0.1 µM
[9] = biological target: Macrophage colony-stimulating factor 1 receptor (Homo sapiens) (UniProt P07333); settings: at 1 µM
[10] = biological target: Tyrosine-protein kinase Fyn (Homo sapiens) (UniProt P06241); settings: at 0.1 µM
[11] = biological target: Tyrosine-protein kinase Fyn (Homo sapiens) (UniProt P06241); settings: at 1 µM
[12] = biological target: Tyrosine-protein kinase HCK (Homo sapiens) (UniProt P08631); settings: at 0.1 µM
[13] = biological target: Tyrosine-protein kinase HCK (Homo sapiens) (UniProt P08631); settings: at 1 µM
[14] = biological target: Insulin-like growth factor 1 receptor (Homo sapiens) (UniProt P08069); settings: at 0.1 µM
[15] = biological target: Insulin-like growth factor 1 receptor (Homo sapiens) (UniProt P08069); settings: at 1 µM
[16] = biological target: Insulin receptor (Homo sapiens) (UniProt P06213); settings: at 0.1 µM
[17] = biological target: Insulin receptor (Homo sapiens) (UniProt P06213); settings: at 1 µM
[18] = biological target: Insulin receptor-related protein (Homo sapiens) (UniProt P14616); settings: at 0.1 µM
[19] = biological target: Insulin receptor-related protein (Homo sapiens) (UniProt P14616); settings: at 1 µM
[20] = biological target: T4, Tyrosine-protein kinase ITK/TSK (Homo sapiens) (UniProt Q08881); settings: at 0.1 µM;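 note: mean percent inhibition of ITK from the GSK PKIS screen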
T4 sequence (whole entry): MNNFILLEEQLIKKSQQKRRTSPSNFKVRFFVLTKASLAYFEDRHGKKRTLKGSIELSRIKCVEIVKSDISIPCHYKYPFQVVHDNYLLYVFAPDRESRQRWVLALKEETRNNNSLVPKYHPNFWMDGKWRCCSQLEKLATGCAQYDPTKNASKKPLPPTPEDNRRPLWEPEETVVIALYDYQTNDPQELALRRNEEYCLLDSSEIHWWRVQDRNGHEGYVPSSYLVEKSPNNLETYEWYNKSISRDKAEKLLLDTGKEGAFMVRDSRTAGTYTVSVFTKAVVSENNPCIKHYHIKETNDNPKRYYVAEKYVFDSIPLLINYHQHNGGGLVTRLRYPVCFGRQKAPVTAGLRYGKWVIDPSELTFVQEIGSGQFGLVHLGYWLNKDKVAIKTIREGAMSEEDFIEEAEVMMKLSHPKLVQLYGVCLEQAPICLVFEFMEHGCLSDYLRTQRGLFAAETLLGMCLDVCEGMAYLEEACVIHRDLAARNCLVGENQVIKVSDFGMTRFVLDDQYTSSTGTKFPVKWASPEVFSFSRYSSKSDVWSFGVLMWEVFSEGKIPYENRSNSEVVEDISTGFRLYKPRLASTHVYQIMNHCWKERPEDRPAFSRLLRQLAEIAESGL

Chain of Tyrosine-protein kinase HCK (Homo sapiens) (P08631 2-526 limits assumed): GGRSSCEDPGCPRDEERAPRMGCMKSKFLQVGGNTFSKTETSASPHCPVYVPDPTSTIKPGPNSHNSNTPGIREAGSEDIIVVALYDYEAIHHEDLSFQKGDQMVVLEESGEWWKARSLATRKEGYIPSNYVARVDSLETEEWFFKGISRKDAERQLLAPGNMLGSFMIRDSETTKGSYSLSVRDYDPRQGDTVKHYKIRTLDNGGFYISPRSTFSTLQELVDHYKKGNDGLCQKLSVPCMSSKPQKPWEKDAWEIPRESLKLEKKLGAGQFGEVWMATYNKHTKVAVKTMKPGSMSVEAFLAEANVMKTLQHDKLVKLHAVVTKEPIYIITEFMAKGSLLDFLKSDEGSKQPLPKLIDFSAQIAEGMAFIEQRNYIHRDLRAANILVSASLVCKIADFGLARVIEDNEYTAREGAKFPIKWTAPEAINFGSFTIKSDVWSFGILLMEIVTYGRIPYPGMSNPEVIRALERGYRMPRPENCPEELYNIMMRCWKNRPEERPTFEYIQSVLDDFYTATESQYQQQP
Chain of Insulin receptor (Homo sapiens) (P06213 28-758 limits assumed): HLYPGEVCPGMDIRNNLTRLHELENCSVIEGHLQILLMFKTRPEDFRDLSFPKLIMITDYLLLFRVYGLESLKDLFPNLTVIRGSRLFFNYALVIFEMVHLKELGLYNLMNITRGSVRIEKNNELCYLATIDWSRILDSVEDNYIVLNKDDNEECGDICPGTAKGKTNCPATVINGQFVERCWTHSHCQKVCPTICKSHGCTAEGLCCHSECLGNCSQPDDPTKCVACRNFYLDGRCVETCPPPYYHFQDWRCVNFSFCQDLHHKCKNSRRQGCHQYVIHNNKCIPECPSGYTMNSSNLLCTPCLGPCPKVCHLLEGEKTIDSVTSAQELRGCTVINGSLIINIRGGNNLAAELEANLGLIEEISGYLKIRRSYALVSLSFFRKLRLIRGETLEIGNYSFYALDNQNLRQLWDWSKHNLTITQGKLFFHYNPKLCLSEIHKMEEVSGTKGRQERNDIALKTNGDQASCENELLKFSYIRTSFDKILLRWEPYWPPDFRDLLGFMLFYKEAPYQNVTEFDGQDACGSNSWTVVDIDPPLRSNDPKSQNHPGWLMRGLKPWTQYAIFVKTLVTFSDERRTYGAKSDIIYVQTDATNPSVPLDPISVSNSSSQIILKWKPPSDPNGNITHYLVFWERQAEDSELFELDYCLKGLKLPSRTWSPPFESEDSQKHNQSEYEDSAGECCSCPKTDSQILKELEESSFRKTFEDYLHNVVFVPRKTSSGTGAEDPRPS
Chain of Insulin receptor (Homo sapiens) (P06213 763-1382 limits assumed): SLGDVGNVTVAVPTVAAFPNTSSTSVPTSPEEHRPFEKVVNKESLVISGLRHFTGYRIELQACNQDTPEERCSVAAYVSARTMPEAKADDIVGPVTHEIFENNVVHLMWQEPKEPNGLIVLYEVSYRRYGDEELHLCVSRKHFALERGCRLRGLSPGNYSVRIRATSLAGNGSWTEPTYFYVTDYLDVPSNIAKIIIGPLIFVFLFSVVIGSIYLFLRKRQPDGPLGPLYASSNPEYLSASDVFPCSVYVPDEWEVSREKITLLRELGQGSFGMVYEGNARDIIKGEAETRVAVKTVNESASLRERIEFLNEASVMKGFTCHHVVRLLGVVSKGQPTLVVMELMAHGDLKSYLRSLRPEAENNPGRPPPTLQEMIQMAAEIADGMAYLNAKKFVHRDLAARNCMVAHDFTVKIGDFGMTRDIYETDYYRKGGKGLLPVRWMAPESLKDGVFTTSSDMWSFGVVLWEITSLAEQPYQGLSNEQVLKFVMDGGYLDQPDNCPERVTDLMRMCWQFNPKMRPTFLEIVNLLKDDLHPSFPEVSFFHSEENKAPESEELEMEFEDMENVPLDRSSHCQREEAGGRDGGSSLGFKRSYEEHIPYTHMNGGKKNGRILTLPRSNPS
Chain of Vascular endothelial growth factor receptor 3 (Homo sapiens) (P35916 whole entry): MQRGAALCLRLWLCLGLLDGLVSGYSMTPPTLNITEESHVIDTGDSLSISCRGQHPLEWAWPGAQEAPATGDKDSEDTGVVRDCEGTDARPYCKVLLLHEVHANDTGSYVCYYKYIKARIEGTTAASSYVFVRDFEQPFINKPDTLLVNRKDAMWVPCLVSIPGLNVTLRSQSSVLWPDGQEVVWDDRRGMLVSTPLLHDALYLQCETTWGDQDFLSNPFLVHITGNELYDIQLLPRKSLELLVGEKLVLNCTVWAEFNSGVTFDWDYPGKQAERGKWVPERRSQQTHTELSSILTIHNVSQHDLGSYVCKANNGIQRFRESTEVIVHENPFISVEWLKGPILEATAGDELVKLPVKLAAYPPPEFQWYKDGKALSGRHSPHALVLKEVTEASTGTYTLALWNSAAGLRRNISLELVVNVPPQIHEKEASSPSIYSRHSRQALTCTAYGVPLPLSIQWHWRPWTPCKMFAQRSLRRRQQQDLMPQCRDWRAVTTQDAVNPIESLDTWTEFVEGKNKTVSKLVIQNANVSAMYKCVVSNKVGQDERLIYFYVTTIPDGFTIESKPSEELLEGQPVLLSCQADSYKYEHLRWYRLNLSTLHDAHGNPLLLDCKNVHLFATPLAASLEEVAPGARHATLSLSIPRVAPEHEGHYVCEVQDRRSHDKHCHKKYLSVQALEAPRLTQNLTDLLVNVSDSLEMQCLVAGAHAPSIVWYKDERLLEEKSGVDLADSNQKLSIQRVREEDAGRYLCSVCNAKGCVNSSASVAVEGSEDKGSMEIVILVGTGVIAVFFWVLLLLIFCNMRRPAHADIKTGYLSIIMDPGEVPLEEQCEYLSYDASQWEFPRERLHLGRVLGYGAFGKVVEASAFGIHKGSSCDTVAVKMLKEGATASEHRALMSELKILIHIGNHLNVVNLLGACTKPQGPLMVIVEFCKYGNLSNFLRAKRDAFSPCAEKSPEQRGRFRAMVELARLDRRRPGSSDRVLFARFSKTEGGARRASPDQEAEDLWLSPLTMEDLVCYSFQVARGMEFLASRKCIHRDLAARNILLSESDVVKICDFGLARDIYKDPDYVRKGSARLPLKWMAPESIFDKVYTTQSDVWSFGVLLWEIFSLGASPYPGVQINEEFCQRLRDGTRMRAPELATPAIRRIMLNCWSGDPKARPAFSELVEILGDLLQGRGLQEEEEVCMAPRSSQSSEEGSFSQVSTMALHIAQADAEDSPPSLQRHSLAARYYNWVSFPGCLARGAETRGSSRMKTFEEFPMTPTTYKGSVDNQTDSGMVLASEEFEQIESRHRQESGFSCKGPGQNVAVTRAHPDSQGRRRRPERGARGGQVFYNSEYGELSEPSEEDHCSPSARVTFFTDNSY
Chain of Macrophage colony-stimulating factor 1 receptor (Homo sapiens) (P07333 whole entry): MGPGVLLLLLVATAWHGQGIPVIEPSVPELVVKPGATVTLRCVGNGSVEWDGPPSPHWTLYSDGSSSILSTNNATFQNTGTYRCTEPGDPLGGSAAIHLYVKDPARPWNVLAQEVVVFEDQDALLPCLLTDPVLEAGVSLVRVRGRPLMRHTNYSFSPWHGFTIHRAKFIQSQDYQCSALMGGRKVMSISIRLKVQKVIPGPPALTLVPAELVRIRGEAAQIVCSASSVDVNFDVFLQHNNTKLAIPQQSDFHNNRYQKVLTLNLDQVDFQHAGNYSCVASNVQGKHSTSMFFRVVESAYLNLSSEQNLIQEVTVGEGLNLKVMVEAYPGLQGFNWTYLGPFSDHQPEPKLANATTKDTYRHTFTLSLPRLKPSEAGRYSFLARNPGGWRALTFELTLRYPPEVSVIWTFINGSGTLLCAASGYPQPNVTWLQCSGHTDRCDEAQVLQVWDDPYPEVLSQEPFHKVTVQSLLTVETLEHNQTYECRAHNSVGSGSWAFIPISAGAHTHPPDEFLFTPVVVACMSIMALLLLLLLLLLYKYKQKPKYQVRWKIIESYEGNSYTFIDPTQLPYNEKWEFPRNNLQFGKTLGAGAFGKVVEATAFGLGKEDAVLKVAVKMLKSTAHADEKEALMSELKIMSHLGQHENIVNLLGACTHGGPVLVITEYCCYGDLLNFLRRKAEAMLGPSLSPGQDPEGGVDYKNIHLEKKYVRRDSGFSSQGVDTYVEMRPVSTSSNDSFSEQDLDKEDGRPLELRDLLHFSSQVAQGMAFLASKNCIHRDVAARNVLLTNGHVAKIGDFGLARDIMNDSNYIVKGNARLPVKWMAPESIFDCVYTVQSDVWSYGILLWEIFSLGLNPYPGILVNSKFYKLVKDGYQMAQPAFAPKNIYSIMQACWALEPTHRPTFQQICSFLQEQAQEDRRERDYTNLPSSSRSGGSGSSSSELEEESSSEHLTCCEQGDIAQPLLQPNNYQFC
Chain of Tyrosine-protein kinase Fyn (Homo sapiens) (P06241 2-537 limits assumed): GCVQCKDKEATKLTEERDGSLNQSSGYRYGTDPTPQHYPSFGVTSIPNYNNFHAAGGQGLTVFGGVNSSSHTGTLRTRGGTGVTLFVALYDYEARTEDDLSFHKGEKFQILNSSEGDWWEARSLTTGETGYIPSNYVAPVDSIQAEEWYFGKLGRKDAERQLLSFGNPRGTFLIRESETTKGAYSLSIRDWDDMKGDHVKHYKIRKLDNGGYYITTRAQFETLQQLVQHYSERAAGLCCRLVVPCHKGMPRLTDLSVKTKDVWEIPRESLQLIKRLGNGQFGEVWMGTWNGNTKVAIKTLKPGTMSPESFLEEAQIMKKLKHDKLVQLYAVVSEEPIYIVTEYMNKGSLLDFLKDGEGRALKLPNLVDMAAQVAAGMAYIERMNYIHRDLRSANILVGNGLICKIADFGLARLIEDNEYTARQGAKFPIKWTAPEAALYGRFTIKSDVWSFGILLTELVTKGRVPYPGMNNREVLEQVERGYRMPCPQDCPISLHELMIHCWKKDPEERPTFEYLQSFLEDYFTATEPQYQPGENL

| SMILES | inhibition [1] | inhibition [2] | inhibition [3] | inhibition [4] | inhibition [5] | inhibition [6] | inhibition [7] | inhibition [8] | inhibition [9] | inhibition [10] | inhibition [11] | inhibition [12] | inhibition [13] | inhibition [14] | inhibition [15] | inhibition [16] | inhibition [17] | inhibition [18] | inhibition [19] | inhibition [20] |
| --- | --- | --- | --- | --- | --- | --- | --- | --- | --- | --- | --- | --- | --- | --- | --- | --- | --- | --- | --- | --- |
| COC(=O)Nc1nc2cc(Oc3ccc(NC(=O)Nc4ccccc4)cc3)ccc2[nH]1 | 6.76% | 2.19% | 4.22% | 6.44% | 2.44% | 1.7% | -0.36% | 11.4% | 21.8% | 0.67% | 4.68% | 2.26% | 4.53% | 0.4% | -0.2% | 3.75% | 6.99% | 0.98% | 1.1% | -0.1% |
| NS(=O)(=O)c1ccc(N/N=C2\C(=O)Nc3ccc(C(=O)NCc4ccncc4)cc32)cc1 | 9.05% | 3.77% | 2.52% | 37.6% | 34.3% | 16.7% | 48.7% | 3.12% | 8.74% | 9.13% | 50.9% | 5.39% | 16.3% | 10.1% | 9.32% | 1.24% | 3.32% | 2.61% | 2.45% | 0.99% |
| CN1CCC(n2cnc(-c3ccc(F)cc3)c2-c2ccnc(NCCO)n2)CC1 | 8.58% | 1.49% | 2.42% | -0.23% | 4.59% | 4.64% | 0.88% | 3.25% | 3.2% | 2.96% | 1.8% | 3.07% | 9.14% | 3.65% | 4.78% | 2.63% | 3.28% | 3.34% | 2.39% | 1.66% |
| Cc1cc(O)cc(C)c1/C=C/c1cncc(C(N)=O)c1 | 0.49% | 2.01% | 1.27% | 4.3% | 2.14% | 1.77% | 0.45% | 5.27% | 31.3% | 5.86% | 36.2% | 15.2% | 65.3% | 5.33% | 2.8% | 3.56% | 2.45% | 1.49% | 1.71% | 1.53% |
| CC1=C(C(=O)Nc2ccc3[nH]nc(C)c3c2)C(c2ccc(C(F)(F)F)cc2)CC(=O)N1 (stereo not given) | -5.55% | 3.32% | 0.85% | 4.14% | 5.4% | 5.85% | 2.72% | 1.56% | 2.04% | 2.88% | 2.72% | 4.64% | 9.34% | 2.37% | 3.78% | 0.03% | 1.72% | 2.64% | 1.26% | 1.81% |
| Cc1c2ccc(N(C)c3ccnc(Nc4cccc(S(N)(=O)=O)c4)n3)cc2nn1C | 6.19% | 3.29% | 3.99% | 8.91% | 13.8% | 58.8% | 93.8% | 78.4% | 91.7% | 13.8% | 60.5% | 31.2% | 73.8% | -4.22% | 13.1% | 7.68% | 18.7% | 2.78% | 2.81% | -1.73% |
| Nc1ncnc2occ(-c3ccc(NC(=O)Nc4cc(C(F)(F)F)ccc4F)cc3)c12 | 4.68% and 3.35% | 2.14% and -0.72% | 1.27% and 0.12% | 1.69% and 5.46% | 35.4% and 26.1% | 44.8% and 23.6% | 97.2% and 75.5% | 91.2% and 83.5% | 96.1% and 81.2% | 2.34% and 3.05% | 24.3% and 15.7% | 9.61% and 2.25% | 46.5% and 31.6% | 11.3% and 1.32% | 10.7% and 0.73% | 2.86% and 1.65% | 13.2% and 8.78% | 1.56% and -3.07% | 1.62% and -3% | 2.22% and -1.63% |
